Experimental data published in ChEMBL document CHEMBL4513216, “Probing the Open Global Health Chemical Diversity Library for Multistage-Active Starting Points for Next-Generation Antimalarials” (ACS Infect Dis, 2020).
The whole screen tested about 69,000 compounds, of which about 8,600 (12%) showed an effect of 50% or more. Many of the other results were omitted from the sample, so strong results are more common in it than they were.

test system: Plasmodium berghei; test: Screen against P. berghei liver stage (PbLuc), transformed with Luciferase, at 10uM; type: functional, HepG2; settings: tested at 10 uM

| SMILES | INHIBITION [%] |
| --- | --- |
| Oc1nc(C2CC2)nc2c1nnn2C1CCN(Cc2ccoc2)CC1 | 12.25 |
| Cc1nnc(N2C[C@H](C(=O)NCc3ccco3)[C@@H]3CCO[C@@H]3C2)s1 | 15.4 |
| CCC(=O)N1CCC2(CC1)CC(CC(=O)N(C)C)c1ccc(F)cc12 (configuration not stated) | 51.2 |
| CC(C)(O)CN1CCC(=O)N(Cc2ccco2)Cc2cc(F)ccc21 | -17.1 |
| CNC(=O)[C@@H]1CN(C(=O)COC)C[C@H]1c1ccnc(N2CCCC2)n1 | 21.7 |
| Cc1nnc(NC(=O)CN2CCc3c(nc(C(C)C)n3C)C2)s1 | 17.3 |
| CNC(=O)[C@@H]1C[C@@H](N)CN1c1nnc(-c2ccccc2)s1 | 74.9 |
| CCc1nccn1-c1cncc(C2CCN(C(=O)COC)CC2)n1 | -22.6 |
| CC(C)c1nc(CN(C)C2CCN(CCNS(C)(=O)=O)C2)no1 (configuration not stated) | 53.3 |
| Cc1cc(C(=O)NC2CCC3(CCC(=O)N3C)CC2)no1 (configuration not stated) | 28.4 |
| Cc1ncc(S(=O)(=O)N(CC(C)C)c2cccc(O)c2)s1 | 61 |
| O=C(c1ccco1)N1CC[C@@H]2[C@H]1CCC(=O)N2c1ccccc1 | 30.3 |
| Cc1cnc2c(S(=O)(=O)N(C)C3CCS(=O)(=O)C3)cccc2c1 (configuration not stated) | 22.3 |
| COc1ccccc1CNC(=O)c1ccccc1-n1cnc(CN)c1 | -1.85 |
| Clc1cccc(Cl)c1CNCCOc1ccccn1 | 60 |
| CN(Cc1nc(N2CCCC2)ncc1-c1ccncc1)C(=O)C(C)(C)C | 21.6 |
| COc1ccc(CN(C)C2CCN(C(=O)C(C)C)CC2)c2cccnc12 | 8.97 |
| COCCN1CCC(CN(CC2CCCO2)C(=O)Cn2cccn2)CC1 (configuration not stated) | 15.4 |
| CN1CCC2(CCN(Cc3nccs3)CC2)C1=O | 7.15 |
| CC(C)c1nccn1Cc1cc(C(=O)NCC(F)(F)F)n[nH]1 | 94 |
| O=C(C1CC1)N1CCC(C(=O)N2CCC(c3ccc(F)cc3)C2)CC1 (configuration not stated) | 61.9 |
| COCc1cc(N2CCOC(c3ccc(F)cc3)C2)ncn1 (configuration not stated) | 38.3 |
| Cc1csc(C(C#N)C(=O)Nc2ccccc2)n1 (configuration not stated) | 8.08 |
| N#Cc1ccc(CNC(=O)NC2CCN(CC(F)(F)F)C2)cc1 (configuration not stated) | 52 |
| CC(C)c1nn(C)c(N(C)C)c1CNCc1ccnc(N(C)C)c1 | -10.8 |
| CCN(CC1CN(Cc2nccn2CC)CCO1)c1cccnn1 (configuration not stated) | 41.4 |

| SMILES | INHIBITION [%] |
| --- | --- |
| Cc1noc(C)c1CN1C[C@H](OCC(=O)N(C)C)[C@H]2OCCC[C@H]21 | 10.5 |
| CCn1cc(NC(=O)NCCc2ccc3c(c2)OCCO3)cn1 | -27.8 |
| OCCN(Cc1nc(-c2ccc3c(c2)OCO3)no1)Cc1cccs1 | 17.6 |
| Nc1cc2c(nn1)CCN(C(=O)C1CCc3ccccc31)C2 (configuration not stated) | 17.4 |
| Cc1ccc(CN2Cc3ccccc3OC3(CCC(CO)CC3)C2)s1 (configuration not stated) | 67.9 |
| Cc1c(C(=O)NCCC(C)C)nnn1-c1cccc2c1CCN(C)C2 | 36.3 |
| Cn1c(C2CC2)nc2c1CCN(CC(=O)NC1CCCCNC1=O)C2 (configuration not stated) | 52 |
| CSC(C)(C)CNC(=O)NCc1cccc(-n2ccnc2)c1 | 17.2 |
| O=C(O)c1cc(S(=O)(=O)N2CCOc3ccccc32)cc(Cl)c1Cl | 23.25 |
| Cc1ncncc1C(=O)N1CCCC(n2cccn2)C1 (configuration not stated) | 2.97 |
| CS(=O)(=O)CCCC(=O)Nc1cc(Cl)c(Cl)cn1 | 15.7 |
| CCCc1nc(NCCCn2ccnc2)c2c(n1)c(C)nn2CC | 17.7 |
| CC(C)(CNC(=O)CCCOc1cccc(F)c1)C(N)=O | 30.65 |
| O=C(c1cccs1)N1CCc2c(nc(N3CCCCC3)[nH]c2=O)C1 | 37.6 |
| CS(=O)(=O)NC[C@]12COC[C@H]1CN(Cc1ccc3c(c1)OCO3)C2 | 38.5 |
| CCn1ncc2c1C(COC)N(C(=O)c1cccs1)CC2 (configuration not stated) | 51.2 |
| O=C(NCc1cccnc1-n1cncn1)C1CC2(CCNCC2)CN1 (configuration not stated) | 20.2 |
| Cn1cc(-c2cc(-c3cnn(C)c3)n(CC(=O)NC3CC3)n2)cn1 | 44.3 |
| CC(C(=O)NCCCN1CCOCC1)n1cncn1 (configuration not stated) | -22.9 |
| Cc1ccccc1OC(C(=O)N1CCC2(CC1)CN(C)C(=O)O2)C(C)C (configuration not stated) | 41.5 |
| Cc1ccc(Cn2ccc(NS(C)(=O)=O)n2)cc1 | -36.5 |
| CCc1ccc(NC(=O)Nc2c(O)oc3ccccc3c2=O)cc1 | -11.4 |
| CN(C(=O)CCN1CCCC1=O)c1cc(C#N)c2ccccc2n1 | 31.2 |
| CCOc1cc(CNCC2CN(C3CC3)CCO2)ccc1OC (configuration not stated) | 22.3 |
| CCc1nc(-c2cncnc2C2CCNC2)no1 (configuration not stated) | 3.6 |
| CN1Cc2[nH]nc(COCC3CC3)c2C1 | -44.9 |

| SMILES | INHIBITION [%] |
| --- | --- |
| Cc1occc1CNC(=O)C1CCN(C(=O)OC(C)(C)C)C1 (configuration not stated) | -2.27 |
| CCCN1CCCN(C(=O)c2oc(C)nc2C)CC1 | 2.7 |
| CCOCC(=O)NCC1CCN(Cc2ccsc2)CC1 | 60 |
| COCCNC(=O)c1sc2ccccc2c1C1CCC(CN)CC1 (configuration not stated) | 3.48 |
| COCC(=O)NCC1CCN(Cc2ccsc2)CC1 | -6.67 |
| Cc1cccc(CN2C[C@@H]3OCCN(C)[C@@H]3C2)n1 | -22.7 |
| Oc1ccc(N2CCC(Cc3ccccc3)CC2)nn1 | 83.8 |
| CC(C)CCN1CCN(C(=O)c2ccc(=O)[nH]n2)CC1 | 47 |
| c1nc(N2CCOCC2)nc2c1COCC21CCN(CC2CC2)C1 (configuration not stated) | -7.59 |
| Cn1cc(C(=O)NCc2cn3c(n2)CN(C2CCOCC2)CC3)cn1 | 54.7 |
| Cc1ccc(CN2CCc3ncnc(-c4ccncc4)c3CC2)o1 | -4.32 |
| CC(C)Nc1nc2c(c(NC3CC3)n1)CN(C(=O)Cc1ccsc1)CC2 | 83.7 |
| COCc1nn(C(C)C)c2c1CCN(Cc1ccsc1)C2 | -21.1 |
| Cn1cc(CN2C[C@@H]3CN(Cc4ccoc4)CCO[C@@H]3C2)cn1 | 7.11 |
| Cc1cc(CNCC2Cn3nnc(C)c3CO2)oc1C (configuration not stated) | 60 |
| CSCc1ccc(C(=O)NCCCNc2ccc(C(F)(F)F)cn2)cc1 | 60.95 |
| CO[C@@H]1CC[C@H]2[C@H]1OCCN2Cc1ccc(F)cc1 | 25.3 |
| CN(CC(C)(CO)CO)C(=O)Nc1cc(Cl)cc(Cl)c1 | 26.515 |
| Cc1nc(O)cc(CN2C[C@H](NC(=O)C3CCC3)[C@@H](C3CC3)C2)n1 | 18.9 |
| c1cc(CN2CCC3(CC2)COC(COCC2CC2)C3)co1 (configuration not stated) | -17.1 |
| Cc1noc(C)c1C[S+]([O-])Cc1cn2cccc(C)c2n1 (configuration not stated) | -41.7 |
| CCc1nc(C2CCCN(C(=O)C3=NN(C(C)C)C(=O)CC3)C2)no1 (configuration not stated) | 28.7 |
| CNc1cc(C2CN(Cc3coc(C)n3)CCO2)nc(C)n1 (configuration not stated) | -3.31 |
| CC(C)Oc1ccc(CNC(=O)CCN2C(=O)CCC2=O)cc1F | -38.75 |
| O=C1CC2(CCN(CCO)CC2)CN1Cc1cc(F)cc(F)c1 | 60.1 |
| Cn1ccc(C(=O)N2CCCC(Cc3cccc4cccnc34)C2)n1 (configuration not stated) | -0.371 |

| SMILES | INHIBITION [%] |
| --- | --- |
| O=C(Nc1ccccc1OCCc1ccccn1)N1CCOCC(O)C1 (configuration not stated) | 12.3 |
| CNC(=O)Cc1noc(Cc2ccc3c(c2)CCCC3)n1 | 15.9 |
| Cc1cnc(NCC(C)(C)N2CCN(C)CC2)nc1 | 47.2 |
| CC(C)CN1CC2(CCN(C(=O)C3CNC(=O)N3)CC2)CC1=O (configuration not stated) | 53 |
| CCN(CC)C(CNCc1ccc(O)cc1)c1ccco1 (configuration not stated) | 77.8 |
| c1cncc(CN2CCCC3(COCCN(c4cncnc4)C3)C2)c1 (configuration not stated) | 3.11 |
| N#Cc1cccc(C(=O)N2CC[C@H]3[C@H]2CCN3CC2CCOCC2)c1 | 34.6 |
| c1cc2c(cc1CN1CCC(Cc3noc(C4CC4)n3)CC1)OCCO2 | -5.26 |
| CNC(=O)c1cc2c(nc1NCC1CC1)CCN(CC1CC1)CC2 | 8.67 |
| O=C(NCCOc1ccc2c(c1)OCO2)C1CC(=O)N(C2CC2)C1 (configuration not stated) | 31.9 |
| CCN1C[C@@H]2[C@@H](OC)CCN(S(=O)(=O)c3ccccc3F)[C@@H]2C1 | 21.6 |
| COc1cc(NCc2ccccc2-n2cncn2)nc(N)n1 | -2.43 |
| CCC(c1ccccc1)c1nn2c(CN(CC)CC)nnc2s1 (configuration not stated) | 23.1 |
| NC(=O)C(NCc1cccs1)c1ccccc1 (configuration not stated) | 60.1 |
| CN(C)CC1(O)CCCN(Cc2ccccc2OCC(=O)N(C)C)C1 (configuration not stated) | 47.6 |
| CN1CCN(C)C2(CCN(C(=O)CC(F)(F)F)CC2)C1=O | 27.5 |
| CN(Cc1ccc(CCC(C)(C)O)cc1)Cc1cccnc1 | 57.1 |
| Cc1ccc(N2CCCc3sc(C(=O)NCc4ccncc4)nc32)nn1 | 42.5 |
| CCS(=O)(=O)N1C[C@H]2CN(Cc3cccc(F)c3)C(=O)[C@H]2C1 | 3.58 |
| CCCc1nc(N2CCCC(C)C2)c2c(n1)c(C)nn2CC (configuration not stated) | 66.5 |
| c1ccc(-c2nc(CNC3CCCN(c4cccnn4)C3)no2)cc1 (configuration not stated) | 48.4 |
| CCN1CCOC(CNCc2cnc(N(CC)CC)s2)C1 (configuration not stated) | -81.1 |
| CCCOCC(=O)N1CCc2c(cccc2S(=O)(=O)N2CCOCC2)C1 | 26.7 |
| O=C(N1CCOCC1)[C@@]12CCO[C@@H]1CCN(Cc1ccccc1F)C2 | 36.3 |
